Activity calls are given as the source filed them. Calls come from the whole dose curve; as a rule, active = well fitted activation curve with a large enough effect; inactive = flat fitted curve, though single readings scatter.

The nature of the assay: Followup screen of LOPAC molecules that induce DNA re-replication in SW480 adenocarcinoma cells. Particulars: Hoechst nuclear DNA content imaging, 48 h; series mostly up to 46.1 µM; activation (re-replication): at the top concentration. An excerpt: NIH Molecular Libraries Probe Production Network [MLPCN] NIH Chemical Genomics Center [NCGC] MLPCN Grant: Fast Track K99 CA136555 Assay Provider: Melvin DePamphilis, NICHD, NIH Assay Overview Eukaryotic cells normally restrict genome duplication to once per cell division. When this process is aberrant, DNA re-replication occurs when cells reinitiate DNA replication before the first round of replication is complete. DNA re-replication induces the DNA damage response, arrests cell proliferation, and triggers apoptosis. The cell cycle components cyclin A, Cdt-1, Cdc6 and geminin are critical regulators of this process and their misregulation results in DNA re-replication in normal and cancer cells. To identify compounds that induce re-replication in normal cells, an image-based assay was used to measure DNA content of nuclei, as detected by the fluorescent DNA binding dye, Hoechst. Cell nuclei were imaged by a fluorescence scanning plate imager and compounds that induce DNA re-replication were identified by the increase of nuclei with elevated fluorescence intensity.
Assay Protocol Summary For screening, 250 cells in 5 uL/well were dispensed into black clear 1536-well plates (Aurora) using a solenoid-based dispenser. Following transfer of 23 nL compound or DMSO vehicle by a pin tool, the plates were incubated 48 hr at 37 C and 5% CO2. After addition of 1 uL/well Hoescht stain, the plates were incubated 40 min at 37 C, 5% CO2 and total intensity of fluorescent objects (nuclei) were enumerated by an Acumen Explorer Ex3 (TTP LabTech) fluorescence scanning plate imager (405 nm excitation, 500-530 nm emission). Keywords: NIH Roadmap, MLPCN, MLI, MLSMR, qHTS, NCGC, DNA replication, cancer
With `CC(C)NP(=O)(NC(C)C)OP(=O)(NC(C)C)NC(C)C`, the “activation (re-replication)” value was -6.9% (inactive).
Take `NCC#Cc1ccccc1`: the Potency was 7.55 µM (active).
On the same count and under the same terms, next, `COc1cc([C@@H]2c3cc4c(cc3[C@H](O)[C@@H]3COC(=O)[C@H]23)OCO4)cc(OC)c1OC`: 0.0239 µM (active).

Values taken from PubChem BioAssay AID504806 (National Center for Advancing Translational Sciences (NCATS), 2011).
